PubChem BioAssay (NCI)
Where “and” joins values, the source holds several entries; their conditions need not be identical. Identical values can stand only once. The panel holds about 83,000 compounds, 20% with a hit somewhere; the sample as a whole holds those more often.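 Plates (96-well) were seeded with cells, treated with compound at one concentration, and incubated for 48 hours before percent growth was determined.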 Calls of active or inactive are those of the source. How the source made its calls: active means growth percent below 10; inactive means the rest.

Legend:
Assay in all cases: NCI-60 one-dose screen, 48 h (100 = growth as untreated, 0 = no growth, -100 = all killed)
SR leukemia = test system: SR leukemia
RPMI-8226 leukemia = test system: RPMI-8226 leukemia
OVCAR-8 ovarian = test system: OVCAR-8 ovarian
OVCAR-5 ovarian = test system: OVCAR-5 ovarian
OVCAR-4 ovarian = test system: OVCAR-4 ovarian
SK-OV-3 ovarian = test system: SK-OV-3 ovarian
IGROV1 ovarian = test system: IGROV1 ovarian
OVCAR-3 ovarian = test system: OVCAR-3 ovarian
HS 578T breast = test system: HS 578T breast
NCI/ADR-RES ovarian = test system: NCI/ADR-RES ovarian

Measured: growth

O=C(c1ccc(Cl)cc1)C(NCCO)c1ccc(Cl)cc1 (stereo not drawn)
inactive: SR leukemia; 10 µM unless noted 92.8% and 88.1% | RPMI-8226 leukemia; 10 µM unless noted 79.3% and 113% | OVCAR-8 ovarian; 10 µM unless noted 99.2% and 99.8% | OVCAR-5 ovarian; 10 µM unless noted 108% and 99.5% | OVCAR-4 ovarian; 10 µM unless noted 103% | SK-OV-3 ovarian; 10 µM unless noted 107% and 98.2% | IGROV1 ovarian; 10 µM unless noted 88.5% and 91.7% | OVCAR-3 ovarian; 10 µM unless noted 104% and 101% | HS 578T breast; 10 µM unless noted 101% and 117%

Cn1c(=O)c2[nH]c(CCCCCCCCc3nc4ccccc4[nH]3)nc2n(C)c1=O
inactive: SR leukemia; 10 µM unless noted 43.5% and 45.4% | RPMI-8226 leukemia; 10 µM unless noted 52.2% | OVCAR-8 ovarian; 10 µM unless noted 58.9% and 69.2% | OVCAR-5 ovarian; 10 µM unless noted 106% and 91.2% | OVCAR-4 ovarian; 10 µM unless noted 23.5% and 50.2% | SK-OV-3 ovarian; 10 µM unless noted 95.4% and 94% | IGROV1 ovarian; 10 µM unless noted 100% and 85.9% | OVCAR-3 ovarian; 10 µM unless noted 88.1% and 66.6% | HS 578T breast; 10 µM unless noted 109% and 85.6%

CN(C)CCCNC1=C(Cl)C(=O)c2ccccc2C1=O
68% (inactive) and -60.7% (active): OVCAR-8 ovarian; 10 µM unless noted
active: SR leukemia; 10 µM unless noted -18.8% | IGROV1 ovarian; 10 µM unless noted -52.5% and -98.8% | HS 578T breast; 10 µM unless noted 9.81%
17.7% (inactive) and -100% (active): OVCAR-4 ovarian; 10 µM unless noted
inactive: RPMI-8226 leukemia; 10 µM unless noted 65% and 45.5% | OVCAR-5 ovarian; 10 µM unless noted 98.4% and 98.8% | SK-OV-3 ovarian; 10 µM unless noted 88.9% and 95.9%
19.8% (inactive) and -44.6% (active): OVCAR-3 ovarian; 10 µM unless noted

CCCCCCCCCCCCCCCc1ccc(Cl)c(O)c1Cl (tested in a mixture with another compound)
inactive: SR leukemia; 10 µM 79.6% | RPMI-8226 leukemia; 10 µM unless noted 29.8% [0.25 µM] | OVCAR-8 ovarian; 0.25 µM 36% | OVCAR-8 ovarian; 10 µM 92.2% | OVCAR-5 ovarian; 0.25 µM 78.5% | OVCAR-5 ovarian; 10 µM 106% | OVCAR-4 ovarian; 0.25 µM 65% | OVCAR-4 ovarian; 10 µM 115% | SK-OV-3 ovarian; 0.25 µM 53.5% | SK-OV-3 ovarian; 10 µM 111% | IGROV1 ovarian; 0.25 µM 28.7% | IGROV1 ovarian; 10 µM 97.4% | OVCAR-3 ovarian; 0.25 µM 65.3% | OVCAR-3 ovarian; 10 µM 112% | HS 578T breast; 0.25 µM 63.9% | HS 578T breast; 10 µM 105% | NCI/ADR-RES ovarian; 0.25 µM 94.8% | NCI/ADR-RES ovarian; 10 µM 96.5%
active: SR leukemia; 0.25 µM 4.53%

CNC(=O)c1cc(Oc2ccc(CC(=O)Nc3cc(C(C)(C)C)nn3C)cc2)ccn1
inactive: SR leukemia; 1 µM 82.7% | SR leukemia; 30 µM 48.9% | RPMI-8226 leukemia; 1 µM 46.2% | RPMI-8226 leukemia; 10 µM 62.6% | OVCAR-8 ovarian; 1 µM 72.5% | OVCAR-8 ovarian; 10 µM 71.8% | OVCAR-8 ovarian; 30 µM 70.6% | OVCAR-5 ovarian; 1 µM 104% | OVCAR-5 ovarian; 10 µM 116% | OVCAR-5 ovarian; 30 µM 98.9% | OVCAR-4 ovarian; 1 µM 58.7% | OVCAR-4 ovarian; 10 µM 44.7% | OVCAR-4 ovarian; 30 µM 83.4% | SK-OV-3 ovarian; 10 µM 71.8% | SK-OV-3 ovarian; 30 µM 94.4% | IGROV1 ovarian; 1 µM 75.1% | IGROV1 ovarian; 10 µM 85.6% | IGROV1 ovarian; 30 µM 90.5% | OVCAR-3 ovarian; 1 µM 81.9% | OVCAR-3 ovarian; 10 µM 69.6% | OVCAR-3 ovarian; 30 µM 109% | HS 578T breast; 1 µM 81.4% | HS 578T breast; 10 µM 65.4% | HS 578T breast; 30 µM 83.5% | NCI/ADR-RES ovarian; 1 µM 85.3% | NCI/ADR-RES ovarian; 10 µM 76% | NCI/ADR-RES ovarian; 30 µM 53.7%

Nc1ncnc2c1ncn2C1CC(O)C(CO)O1 (stereo not drawn)
inactive: SR leukemia; 10 µM unless noted 110% and 95% | RPMI-8226 leukemia; 10 µM unless noted 102% and 105% | OVCAR-8 ovarian; 10 µM unless noted 102% and 109% | OVCAR-5 ovarian; 10 µM unless noted 103% and 116% | OVCAR-4 ovarian; 10 µM unless noted 113% and 107% | SK-OV-3 ovarian; 10 µM unless noted 105% and 110% | IGROV1 ovarian; 10 µM unless noted 116% | OVCAR-3 ovarian; 10 µM unless noted 127% and 109% | HS 578T breast; 10 µM unless noted 107% and 153% | NCI/ADR-RES ovarian; 10 µM unless noted 104% and 113%
